Reference: PubChem BioAssay AID651591 (Broad Institute, 2012)
Results with a measured potency or affinity are listed apart. Active and inactive are the calls of the source.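 How the source made its calls: active means compounds lowering cell ATP signal whose fitted half-effect dose is at most a set limit; inconclusive means flat fit showing moderate signal loss, or unreliable curve fit; inactive means the rest, including signal increases.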

Assay: cytotoxicity in MITF-independent A375 cells – cell-based, CellTiter-Glo luminescence, dry powder, set 9, counter-screen for MITF modulator project, dose response (AID 651591)
Conditions: A375 melanoma viability, CellTiter-Glo ATP luminescence, 24 h; series mostly up to 35 µM

Question: Which outcome does the source give for `O=C1C=C(NS(=O)(=O)c2ccccc2)C(=O)c2ccccc21` here?
Answer: inactive

Question: With `O=C1C=C(NS(=O)(=O)c2cccs2)C(=O)c2ccccc21` as the molecule, how does the outcome read?
Answer: inactive

Question: With `NC1=C(NS(=O)(=O)c2ccccc2)C(=O)c2ccccc2C1=O` as the molecule, how does the outcome read?
Answer: inactive

Question: Which outcome does the source give for `CC(C)N1CCN(C2=C(Nc3ccc(F)cc3F)C(=O)c3ccccc3C2=O)CC1` here?
Answer: inactive

Question: Which outcome does the source give for `O=C1C(Nc2ccccc2)=C(c2ccccc2)C(=O)c2ccccc21` here?
Answer: inactive

Question: For `NC1=C(NS(=O)(=O)c2ccc(Br)s2)C(=O)c2ccccc2C1=O`, which outcome is on record?
Answer: inactive

Question: With `NC1=C(NS(=O)(=O)c2ccc(Br)cc2)C(=O)c2ccccc2C1=O` as the molecule, how does the outcome read?
Answer: inactive

Question: Which outcome does the source give for `O=C1C=C(NS(=O)(=O)c2ccc(Br)cc2)C(=O)c2ccccc21` here?
Answer: inactive
